Data on eight molecules can be found in PubChem BioAssay (NCATS).

Experiment [1] is described as follows: Cellular Toxicity (caspase-3) HepG2 (AID 654).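 For caspase-3 activation: cells exposed to compound for 16 hours before reading.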 Note: potency is the fitted concentration of half-maximal effect. The conditions noted are these: HepG2 caspase-3 activation, luminescence; series mostly up to 92.2 µM. An outline of the steps: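 Luminescent Caspase-Glo 3/7 readout after 16 hr compound exposure of human hepatocellular carcinoma HepG2 cells at 37 °C; qHTS concentration-response, normalized DMSO = 0%, 100 uM tamoxifen = 100%; AC50 by standard Hill equation.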

Experiment [2] can be described thus: Cellular Toxicity (caspase-3) Jurkat (AID 655).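 Note: cells exposed to compound for 16 h at 37 °C before reading.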 Note: potency is the fitted concentration of half-maximal effect. The conditions noted are these: Jurkat caspase-3 activation, luminescence; series mostly up to 92.2 µM. In short, it runs like this: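 Luminescent caspase-3/7 readout (aminoluciferin substrate cleavage) in human T-cell leukemia Jurkat cells after 16 hr compound exposure. Concentration-response normalized to DMSO and 100 uM tamoxifen; AC50 by standard Hill equation.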

The nature of experiment [3]: Cellular Toxicity (caspase-3) HUV-EC-C (AID 656). The conditions noted are these: HUV-EC-C cells, caspase-3 activation (apoptosis), vehicle = 0, 100 µM tamoxifen = 100%; series mostly up to 92.2 µM. An outline of the steps:
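Luminescent caspase-3/7 activation (aminoluciferin substrate cleavage) in HUV-EC-C cells after 16 hr compound exposure, 37°C. Signal normalized to DMSO basal and 100 uM tamoxifen as 100%; AC50 from concentration-response fitted with the Hill equation.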

A short description of experiment [4]: Cellular Toxicity (caspase-3) SHSY5Y (AID 657).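 Note: cells exposed to compound for 16 hours at 37 °C.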 Note: potency is the fitted concentration of half-maximal effect. The note with it: SH-SY5Y caspase-3 activation; series mostly up to 91.7 µM. In short, it runs like this: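 Luminescent caspase-3/7 readout (aminoluciferin release) in SH-SY5Y cells after 16 h compound exposure in complete medium. Activity scaled between DMSO basal and 10 uM staurosporine as 100%; concentration-response fitted to Hill equation for AC50.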

Experiment [5] is described as follows: Cellular Toxicity (caspase-3) BJ (AID 658).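 Note: cells exposed to compound for 16 hours.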 The note with it: BJ fibroblasts, luminescence, normalized: DMSO 0%, staurosporine 100%; series mostly up to 91.7 µM. In short, it runs like this: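 qHTS, BJ fibroblasts, 1000 cells/well; 5 hr preincubation, 16 hr compound, 37 °C; Caspase-Glo 3/7 reagent, 1 hr RT; luminescence. DMSO = 0%, 10 uM staurosporine = 100%. Hill-equation AC50.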

Experiment [6] is described as follows: Cellular Toxicity (caspase-3) MRC-5 (AID 659). The note with it: MRC-5 cells, luminescence, normalized: DMSO 0%, 10 µM staurosporine 100%; series mostly up to 91.7 µM. An outline of the steps:
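MRC-5 fibroblasts, 1500/well; 16 h cpd, 37 °C; Caspase-Glo 3/7, 1 h RT; lumi read. Norm: DMSO = 0%, 10 uM staurosporine = 100%. Hill-fit AC50 from qHTS conc-response.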

Experiment [7] is described as follows: Cellular Toxicity (caspase-3) Mesangial (AID 660).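 Note: combined caspase 3 and 7 activity read by Caspase-Glo luminescence; cells exposed to compound for 16 h before the caspase read.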 Note: potency is the fitted concentration of half-maximal effect. The note with it: mesangial cells; Potency: caspase-3 activation; series mostly up to 91.7 µM. In short, it runs like this: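 Luminescent Caspase-Glo 3/7 readout (aminoluciferin substrate cleavage, 20 min RT) after 16 h compound exposure at 37 °C of normal human mesangial cells. Signal increase normalized between DMSO basal and 100 uM tamoxifen; Hill-equation AC50.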

Experiment [8] can be described thus: Cellular Toxicity (caspase-3) SK-N-SH (AID 661).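 Note: cells exposed to compound for 16 hours.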 Note: potency is the fitted concentration of half-maximal effect. The note with it: SK-N-SH caspase-3 activation, qHTS; series mostly up to 91.7 µM. In short, it runs like this: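 Luminescent Caspase-Glo 3/7 read-out after 16 hr compound exposure of SK-N-SH neuroblastoma cells at 37 °C. Signal increase normalized to DMSO (basal) and 10 uM staurosporine (100%); AC50 from Hill equation fits of qHTS concentration-response data.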

Experiment [9] is described as follows: Cellular Toxicity (caspase-3) H-4-II-E (AID 663).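 For caspase-3 activation: cells exposed to compound for 16 hr before readout.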 Note: potency is the fitted concentration of half-maximal effect. The conditions noted are these: H-4-II-E rat hepatoma; Potency: caspase-3 activation; series mostly up to 92.2 µM. In short, it runs like this:
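H-4-II-E rat hepatoma, 1500 cells/well, 5 hr settle at 37 °C; compound 16 hr, 37 °C, complete medium; Caspase-Glo 3/7, 20 min RT; luminescence. DMSO = 0%, 100 uM tamoxifen = 100%; Hill-equation AC50.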

Experiment [10] is described as follows: Cellular Toxicity (caspase-3) Hek293 (AID 664).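 Note: cells exposed to compound for 16 h at 37 °C before readout.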 The conditions noted are these: HEK293 caspase-3 activation, DMSO = 0%, 100 µM tamoxifen = 100%; series mostly up to 92.2 µM. In short, it runs like this: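 Luminescent Caspase-Glo 3/7 readout (aminoluciferin release) in HEK293 cells after 16 h compound treatment, 37 °C. Normalization: DMSO = basal, 100 uM tamoxifen = 100% stimulation. Concentration-response fitted with standard Hill equation for AC50.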

Inconclusive results are not listed. Activity calls are given as the source filed them. Calls come from the whole dose curve; as a rule, active = well fitted curve in the direction sought with a large enough effect; inconclusive = small, poorly fitted or top-dose-only effect, or another doubt; inactive = no such curve, though single readings can be large; an effect the other way counts as inactive or inconclusive.

Regarding `CNC(=O)Oc1cccc2ccccc12`, the Potency entry in [1], in [2], in experiment [4], in experiment [7], in [8] and in experiment [9] was “inactive” throughout. The result in [3], in experiment [5], in experiment [6] and in experiment [10] was inactive.

`CCCCCCCCCCCC[N+](C)(C)CCOc1ccccc1`: in experiment [1], the Potency was 39800 nM (active). The call in [3] and in experiment [10] was inactive. The Potency entry in experiment [4] and in experiment [7] was “inactive” throughout.

Turning to `Oc1c(Br)cc(Br)cc1Br`, the Potency entry in experiment [1], in experiment [4], in experiment [7], in [8] and in experiment [9] was “inactive” in each case. Besides, the result in experiment [3], in experiment [5], in [6] and in experiment [10] was inactive.

Regarding `C[C@@H]1C[C@@H]([C@H](O)CC2CC(=O)NC(=O)C2)C(=O)[C@@H](C)C1`, the Potency result in [1], in experiment [4], in experiment [7] and in [8] was “inactive” in each case. For the same molecule, the result in experiment [3], in experiment [5], in experiment [6] and in experiment [10] was inactive. In addition, the Potency in experiment [9] is 15800 nM (active).

In the case of `CN(C)C(=S)SSC(=S)N(C)C`, the Potency result in experiment [1], in experiment [4], in [8] and in experiment [9] was “inactive” in each case. Besides, the figures for the Potency in experiment [2] and in [7] were 63.1 nM (active) and 398 nM (active), respectively. The result in experiment [3], in [5], in experiment [6] and in experiment [10] was inactive.

In the case of `O=C(CCl)c1ccc(Cl)cc1Cl`, the Potency entry in experiment [1] and in [7] was “inactive” in each case. The Potency in [2] was 251 nM (active); in [4], 2510 nM (active); in experiment [8] it was 1580 nM (active). For the same molecule, the call in experiment [3], in experiment [5] and in experiment [6] was inactive.

With `CC[n+]1c(-c2ccccc2)c2cc(N)ccc2c2ccc(N)cc21`, the Potency result in experiment [1], in experiment [2], in experiment [4], in [7], in experiment [8] and in experiment [9] was “inactive” in each case. Further, the molecule was classed as inactive in experiment [3], in [5], in experiment [6] and in experiment [10].

On to `COP(=O)(OC)OC=C(Cl)Cl`, for which the Potency entry in [1], in [2], in experiment [4], in experiment [7], in [8] and in experiment [9] was “inactive” in each case. For the same molecule, the outcome in experiment [3], in experiment [5], in experiment [6] and in experiment [10] was inactive.
